Only some compounds are listed: those with a hit (about 5.7% of all), similar ones and a draw of the others.
HT1080 IDH1KD tx: HT-1080 IDH1 knockdown cell toxicity (counter line). HT-1080 IDH1 knockdown viability, ATP luminescence, 48 h. Potency, µM (highest dose often 46.1 µM), for the others: top-dose activity, negative = toxicity, hits mostly cytotoxic. hit rate 2% among 360,000. AID 686971;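 also: 0% = DMSO wells and -100% = cell-free medium wells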
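Using the IDH1-knockdown HT-1080 line run in the same batch and compound series as the NT line, viability after 48 h at 37 °C was determined by CellTiter-Glo luminescence and expressed as % activity.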
KB-V1 MDR tox: kills drug-selected multidrug resistant KB-V1 cells; hit rate 3.4% among 400,000; KB-V1 MDR cells viability, CellTiter-Glo, 72 h; AID 1347076; Potency, µM (doses to about 46.1 µM), usual class: cytotoxic; also: nearly all actives have a fitted effect of over 60% in size
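Following 72 h at 37 degrees C with compound, KB-V1 cell viability was read by CellTiter-Glo luminescence, medium being phenol-red-free DMEM plus 10% FBS; concentration-response parameters came from normalized, curve-fitted qHTS data.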
KB-3-1 tox: kills parental KB-3-1 adenocarcinoma cells | KB-3-1 viability, CellTiter-Glo ATP luminescence, 72 h | Potency, µM (highest dose often 46.1 µM), most hits filed as cytotoxic | hit rate 1.4% among 400,000 | AID 1347075; also: nearly all actives have a fitted effect of over 60% in size
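Viability of parental KB-3-1 cells, measured by CellTiter-Glo luminescence, followed a 72 h incubation at 37 °C with pinned compounds in phenol-red-free DMEM containing 10% FBS.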
HT1080NT lethal: kills 2HG-producing HT-1080-NT fibrosarcoma cells; HT-1080-NT fibrosarcoma viability, CellTiter-Glo ATP luminescence, 48 h; Potency, µM (titrated, usually from 46.1 µM), for inactives: at the top dose activity, negative = less viability, hits mostly cytotoxic; hit rate 1.6% among 360,000; AID 686970;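 also: NT is the 2HG producing partner of a matched IDH1 knockdown line; 0% = DMSO-treated cells and -100% = media-only wells without cells; nearly all actives have a fitted effect of over 55% in size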
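Luminescent CellTiter-Glo readout after 48 hours of compound exposure at 37 degrees C defined viability of HT-1080-NT cells. Activity was normalized to DMSO wells and cell-free media wells; concentration-response curves were fitted and assigned curve classes.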
An asterisk follows results filed as active; i = inactive; ? = inconclusive; / = no result shown; [ ] = dose if it differs, or a comment. Calls follow the shape of the dose curve; as a rule, active = well fitted curve in the direction sought with a large enough effect; inconclusive = small, poorly fitted or top-dose-only effect, or another doubt; inactive = no such curve, though single readings can be large; an effect the other way counts as inactive or inconclusive. Unless noted, % is scaled to controls: 0 for no effect and ±100 for the full control effect; potency is read from the fitted curve at half-maximal effect.

SMILES	HT1080 IDH1KD tx	KB-V1 MDR tox	KB-3-1 tox	HT1080NT lethal
CC(=O)Nc1ccc(S(=O)(=O)Oc2ccc(N3C(=O)C4CCCCC4C3=O)cc2)cc1 (configuration not stated)	-12%	18µM*	?	-17%
O=C(NNC(=O)c1cccnc1SCc1cccc([N+](=O)[O-])c1)c1ccc(F)cc1	-11%	16µM*	?	-18%
Cc1nn(Cc2ccc(F)cc2)c(C)c1NC(=O)c1noc2c1CCCCC2	-1%	?	i	-17%
CCc1c(C(=O)NCc2ccccc2Cl)[nH]c(C)c1C(C)=O	-6%	7.3µM*	i	-16%
Cc1nc2sc(C(N)=O)c(N)c2c2c1CCCC2	-4%	21µM*	i	-22%
COc1ccccc1-c1cn(-c2ccccc2)c(=S)[nH]1	-22%	?	?	-13%
CCOC(=O)c1sc2nc(-c3ccco3)c3c(c2c1N)CC(C)(C)OC3	-11%	12µM*	i	0%
COc1ccc(CCNc2cc(C)nc3c(-c4ccccc4)cnn23)cc1OC	?	i	i	-20%
N#C/C(=C\c1cccnc1)C(=O)Nc1cccc2ccccc12	21µM*	i	i	?
Cc1ccc(O)c(C2=Nc3ccccc3N=C(c3cccs3)C2)c1	-1%	15µM*	?	0%
Cn1c(=O)nc2n(-c3ccc(Cl)c(Cl)c3)c3cc(Cl)ccc3cc-2c1=O	/	i	i	/
COc1ccc(CNc2ncnc3c2[nH]c2ccccc23)cc1	21µM*	13µM*	i	16µM*
O=C(CSc1cn(CCNC(=O)c2c(F)cccc2F)c2ccccc12)Nc1ccc2c(c1)OCCO2	/	i	i	/
CC/C(=N\NC(=O)c1ccoc1C)c1ccc(C)o1	12%	i	i	16%
CC(C)NC(=O)C1(C)CSCC(=O)N1Cc1cccc(C(F)(F)F)c1 (configuration not stated)	9%	i	i	15%
CC(C)Cc1ccc(C(C)C(=O)Nc2ccccc2O)cc1 (configuration not stated)	23µM*	?	21µM*	3.7µM*
CC(C)c1nc(SCC(=O)Nc2nc3c(s2)CCCC3)c2ccccc2n1	11µM*	15µM*	i	?
C/C=N/NC(=O)c1cc(Br)ccc1O	-9%	i	i	-4%
Cc1ccc(OCC(=O)OCc2cc(=O)n3c(C)csc3n2)cc1	/	i	i	/
O=C(CN(c1cccc([N+](=O)[O-])c1)S(=O)(=O)c1ccccc1)NCc1ccccc1	1%	5.8µM*	i	-1%
COc1ccccc1CN(Cc1cc2cc(C)ccc2[nH]c1=O)Cc1nnnn1Cc1ccco1	-1%[9.24 µM]	18µM*	?	?
Cc1ccccc1Nc1nc(N)nc(CSc2nc3ccccc3c(=O)n2CCCO)n1	-20%	i	i	?
Cc1ccc(S(=O)(=O)NCCN=C(CN2CCCC2)NS(=O)(=O)c2ccc(C)cc2)cc1	-3%	6.5µM*	i	11%
COC(=O)c1ccc(COc2ccccc2/C=C(\C#N)C(=O)Nc2c(C)cc(C)cc2C)cc1	18µM*	16µM*	12µM*	9.2µM*
O=C(Nc1ccccc1Cl)C1CCCN(c2ncnc3c2nc2n3CCCCC2)C1 (configuration not stated)	-10%	7.3µM*	i	-23%
SMILES	HT1080 IDH1KD tx	KB-V1 MDR tox	KB-3-1 tox	HT1080NT lethal
CN1CCN(c2nc3c(c(=O)[nH]c(=O)n3C)n2CCSc2nnnn2-c2ccccc2)CC1	1%	i	i	1%
COc1cc(OC)c(OC)cc1CNC(=O)c1ccc(S(=O)(=O)N2CCCCC2)cc1	-6%	7.3µM*	i	-2%
OC(C[n+]1c(Cl)ccc2ccccc21)c1ccccc1 (configuration not stated)	/	?	i	/
O=C(c1ccco1)N1CCN(Cc2ccc(Cl)cc2)CC1	19%	i	i	8%
CC(=NNC(=S)N1CCCCC1)c1ccccn1	?	?	?	-20%
OC(COc1ccccc1)CN1CCN(CC(O)COc2ccccc2)CC1 (configuration not stated)	-9%	i	i	-1%
COc1ccc(OC)c(-n2c(-c3ccccc3)n[nH]c2=S)c1	0%	i	i	5%
COC(=O)c1c(NC(=O)c2cc(=O)c3cc(C)cc(C)c3o2)sc2c1CCC2	/	i	i	/
COc1ccc(NC(=O)C2Cc3c(-c4cccc(C(C)=O)c4)ccnc3O2)cn1 (configuration not stated)	3.3µM*	i	2.1µM*	?
